Test results published in PubChem BioAssay (NCI).
This is part of a sample that, as a whole, favours compounds with a hit. Of some 83,000 tested, about 20% had one in any assay.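 The test compound was applied at a single concentration to cells in 96-well plates for 48 hours, and percent growth was recorded.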 The source made the active and inactive calls. The calls were made as follows: active = growth percent below 10; inactive = the rest.

Experiments:
Test in all cases: NCI-60 one-dose screen, 48 h (100 = growth as untreated, 0 = no growth, -100 = all killed)
Conditions in all cases: 10 µM unless noted
SR leukemia = test system: SR leukemia
RPMI-8226 leukemia = test system: RPMI-8226 leukemia
OVCAR-8 ovarian = test system: OVCAR-8 ovarian
OVCAR-5 ovarian = test system: OVCAR-5 ovarian
OVCAR-4 ovarian = test system: OVCAR-4 ovarian
SK-OV-3 ovarian = test system: SK-OV-3 ovarian
IGROV1 ovarian = test system: IGROV1 ovarian
OVCAR-3 ovarian = test system: OVCAR-3 ovarian
HS 578T breast = test system: HS 578T breast
NCI/ADR-RES ovarian = test system: NCI/ADR-RES ovarian

Measured: growth

O=C1OCC2=C1C(c1ccccc1)c1cc3c(cc1N2CCO)OCCO3 (stereo not given)
active: OVCAR-3 ovarian -56.3% | HS 578T breast -9.64% | NCI/ADR-RES ovarian -26.8%
inactive: SR leukemia 19.7% | RPMI-8226 leukemia 27.9% | OVCAR-8 ovarian 32.5% | OVCAR-5 ovarian 37.5% | OVCAR-4 ovarian 31.1% | SK-OV-3 ovarian 22.4% | IGROV1 ovarian 17.8%

C[N+]1=C(/C=C/c2ccccc2Cl)C(C)(C)c2ccccc21
inactive: SR leukemia 18.2% | RPMI-8226 leukemia 66.9% | OVCAR-8 ovarian 90.8% | OVCAR-5 ovarian 100% | OVCAR-4 ovarian 96.1% | SK-OV-3 ovarian 94.3% | IGROV1 ovarian 90.6% | OVCAR-3 ovarian 78.3% | HS 578T breast 102% | NCI/ADR-RES ovarian 101%

CN1C(=O)/C(=C/c2ccc(C(=O)Nc3ncc(Cc4cccc(C(F)(F)F)c4)s3)cc2)SC1=S
inactive: SR leukemia 52.6% | RPMI-8226 leukemia 22.1% | OVCAR-8 ovarian 59.8% | OVCAR-5 ovarian 60.8% | OVCAR-4 ovarian 34.4% | SK-OV-3 ovarian 50.6% | IGROV1 ovarian 56.7% | OVCAR-3 ovarian 71.1% | HS 578T breast 63.9% | NCI/ADR-RES ovarian 33.4%

COc1ccc(N=C2NN=C(c3c[nH]c4ccccc34)CS2)cc1OC
active: IGROV1 ovarian -32.4% | OVCAR-3 ovarian -9.06%
inactive: SR leukemia 93.6% | RPMI-8226 leukemia 17% | OVCAR-8 ovarian 71.7% | OVCAR-5 ovarian 74.6% | OVCAR-4 ovarian 69.2% | SK-OV-3 ovarian 67.7% | HS 578T breast 52.8% | NCI/ADR-RES ovarian 17.7%

CSc1nc(-c2ccco2)c(C#N)c(=O)n1C
inactive: SR leukemia 74.9% | RPMI-8226 leukemia 91.8% | OVCAR-8 ovarian 108% | OVCAR-5 ovarian 109% | OVCAR-4 ovarian 103% | SK-OV-3 ovarian 97% | IGROV1 ovarian 105% | OVCAR-3 ovarian 104% | HS 578T breast 97% | NCI/ADR-RES ovarian 51.2%

COc1cc2c(c(OC)c1OC)CCC(c1cccc(C(=O)Nc3ccc(Br)cc3)c1)O2 (stereo not given)
inactive: SR leukemia 27.7% | RPMI-8226 leukemia 40.5% | OVCAR-8 ovarian 71.8% | OVCAR-5 ovarian 68.4% | OVCAR-4 ovarian 63.8% | SK-OV-3 ovarian 72.7% | IGROV1 ovarian 61.2% | OVCAR-3 ovarian 78.8% | HS 578T breast 78.5% | NCI/ADR-RES ovarian 63.9%

CCSc1ccnc(N)n1
inactive: SR leukemia 153% | RPMI-8226 leukemia 114% | OVCAR-8 ovarian 108% | OVCAR-5 ovarian 104% | OVCAR-4 ovarian 111% | SK-OV-3 ovarian 110% | IGROV1 ovarian 96.7% | OVCAR-3 ovarian 97.3% | HS 578T breast 117% | NCI/ADR-RES ovarian 109%

CCCC(O)Cn1ncc(C(=O)OCC)c1NC(=O)NCc1cccc(C(F)(F)F)c1 (stereo not given)
inactive: SR leukemia 76.1% | RPMI-8226 leukemia 47.9% | OVCAR-8 ovarian 102% | OVCAR-5 ovarian 107% | OVCAR-4 ovarian 104% | SK-OV-3 ovarian 84.8% | IGROV1 ovarian 83.8% | OVCAR-3 ovarian 100% | HS 578T breast 107% | NCI/ADR-RES ovarian 86.4%

O=C(/C=C/C12c3ccccc3C(c3ccccc31)C1C(=O)NC(=O)C12)c1ccc(I)cc1 (stereo not given)
active: RPMI-8226 leukemia 3.09% | OVCAR-3 ovarian 9.43%
inactive: SR leukemia 25.2% | OVCAR-8 ovarian 35.6% | OVCAR-5 ovarian 73.4% | OVCAR-4 ovarian 84.8% | SK-OV-3 ovarian 83% | IGROV1 ovarian 55.6% | HS 578T breast 49.1% | NCI/ADR-RES ovarian 50.9%

CCOC(=O)C(CCN(C)C)c1ccccc1 (stereo not given)
inactive: SR leukemia 97.8% | RPMI-8226 leukemia 98.2% | OVCAR-8 ovarian 111% | OVCAR-5 ovarian 88.7% | OVCAR-4 ovarian 100% | SK-OV-3 ovarian 104% | IGROV1 ovarian 104% | OVCAR-3 ovarian 96.4% | HS 578T breast 98% | NCI/ADR-RES ovarian 103%

c1ccc2cc(Cn3cc(CSc4nc5ccccc5s4)nn3)ccc2c1
inactive: SR leukemia 103% | RPMI-8226 leukemia 95.7% | OVCAR-8 ovarian 90.7% | OVCAR-5 ovarian 99.7% | OVCAR-4 ovarian 98.1% | SK-OV-3 ovarian 93.3% | IGROV1 ovarian 93.9% | OVCAR-3 ovarian 103% | HS 578T breast 87.1% | NCI/ADR-RES ovarian 96.9%

COCCn1cc(-c2csc(-c3c[nH]c4ccccc34)n2)c2cccnc21
inactive: RPMI-8226 leukemia 43.8% | OVCAR-8 ovarian 38.6% | OVCAR-5 ovarian 75.7% | OVCAR-4 ovarian 44.3% | SK-OV-3 ovarian 49.5% | IGROV1 ovarian 41.8% | OVCAR-3 ovarian 20.7% | HS 578T breast 57.4% | NCI/ADR-RES ovarian 12.7%
active: SR leukemia 8.15%

C=C1C(=O)O[C@H]2[C@H]1CC/C(COC(=O)NCc1ccc(Cn3c(=O)sn(-c4ccccc4)c3=O)cc1)=C\CC[C@@]1(C)O[C@@H]21
active: SR leukemia -4.67% | RPMI-8226 leukemia 1.88% | IGROV1 ovarian -40.1% | OVCAR-3 ovarian -15.6%
inactive: OVCAR-8 ovarian 42% | OVCAR-5 ovarian 68.3% | OVCAR-4 ovarian 34.8% | SK-OV-3 ovarian 134% | HS 578T breast 87.5% | NCI/ADR-RES ovarian 106%

Fc1ccc(/C=C/[C@@H]2C[C@@H](F)CCO2)cc1
inactive: SR leukemia 61.1% | RPMI-8226 leukemia 67.6% | OVCAR-8 ovarian 98.4% | OVCAR-5 ovarian 89.7% | OVCAR-4 ovarian 119% | SK-OV-3 ovarian 102% | IGROV1 ovarian 103% | OVCAR-3 ovarian 113% | HS 578T breast 84.8% | NCI/ADR-RES ovarian 103%

COC(=O)/C=C1/SC(=NCc2ccccc2)N(CCc2c[nH]c3ccccc23)C1=O
inactive: SR leukemia 29.8% | RPMI-8226 leukemia 52.4% | OVCAR-8 ovarian 67.6% | OVCAR-5 ovarian 110% | OVCAR-4 ovarian 78.1% | SK-OV-3 ovarian 111% | IGROV1 ovarian 92.1% | OVCAR-3 ovarian 79.1% | HS 578T breast 79.7% | NCI/ADR-RES ovarian 80.6%

COc1ccc(-c2cc(-c3cccnc3)nc3sc4c(N)c(C(C)=O)c(-c5ccccc5)nc4c23)cc1OC
inactive: SR leukemia 75.4% | RPMI-8226 leukemia 53.7% | OVCAR-8 ovarian 84.9% | OVCAR-5 ovarian 89.5% | OVCAR-4 ovarian 90.7% | SK-OV-3 ovarian 110% | IGROV1 ovarian 98.5% | OVCAR-3 ovarian 82.4% | HS 578T breast 45.6% | NCI/ADR-RES ovarian 79%

O=c1oc2ccccc2cc1-c1nn(-c2ccccc2)cc1-c1nn[nH]n1
inactive: SR leukemia 92.4% | RPMI-8226 leukemia 100% | OVCAR-8 ovarian 104% | OVCAR-5 ovarian 93.2% | OVCAR-4 ovarian 97.9% | SK-OV-3 ovarian 99.8% | IGROV1 ovarian 99.1% | OVCAR-3 ovarian 114% | HS 578T breast 105% | NCI/ADR-RES ovarian 102%

CSc1ccc(N2C(=N)C(=S)N(c3ccc(C)cc3)C2=O)cc1
inactive: SR leukemia 80.3% | RPMI-8226 leukemia 89% | OVCAR-8 ovarian 96.1% | OVCAR-5 ovarian 89% | OVCAR-4 ovarian 96.4% | SK-OV-3 ovarian 81.1% | IGROV1 ovarian 103% | OVCAR-3 ovarian 105% | HS 578T breast 96% | NCI/ADR-RES ovarian 106%

COc1ccc(/C=C(/C(=O)N2CCNCC2)c2cc(OC)c(OC)c(OC)c2)cc1O
inactive: OVCAR-8 ovarian 52.1% | OVCAR-5 ovarian 86.3% | OVCAR-4 ovarian 78.7% | SK-OV-3 ovarian 10.1% | IGROV1 ovarian 60.2% | OVCAR-3 ovarian 10.5% | HS 578T breast 26.7% | NCI/ADR-RES ovarian 105%
active: SR leukemia 3.13% | RPMI-8226 leukemia 9.6%

Cc1cccc(N=Nc2cccc(C)c2)c1
inactive: SR leukemia 108% | RPMI-8226 leukemia 110% | OVCAR-8 ovarian 103% | OVCAR-5 ovarian 94.2% | OVCAR-4 ovarian 107% | SK-OV-3 ovarian 106% | IGROV1 ovarian 102% | OVCAR-3 ovarian 113% | HS 578T breast 117% | NCI/ADR-RES ovarian 108%

O=C1Nc2ccccc2/C1=N/N1C(=O)CN(CCCl)C1=O
inactive: SR leukemia 104% | RPMI-8226 leukemia 101% | OVCAR-8 ovarian 100% | OVCAR-5 ovarian 103% | OVCAR-4 ovarian 118% | SK-OV-3 ovarian 96.9% | IGROV1 ovarian 97.1% | OVCAR-3 ovarian 113% | HS 578T breast 95.9% | NCI/ADR-RES ovarian 102%

O=C1C(Cl)=C(Nc2ccccc2)C(=O)c2ccccc21
active: SR leukemia -21% | RPMI-8226 leukemia -7.02% | OVCAR-8 ovarian -32.1% | OVCAR-4 ovarian -96.9% | IGROV1 ovarian -77.6% | OVCAR-3 ovarian -96.7% | NCI/ADR-RES ovarian -15.2%
inactive: OVCAR-5 ovarian 75.7% | SK-OV-3 ovarian 75.1% | HS 578T breast 54%

COCCn1cc(-c2csc(-c3c[nH]c4ccc(F)cc34)n2)c2cccnc21
inactive: RPMI-8226 leukemia 21.4% | OVCAR-8 ovarian 34% | OVCAR-5 ovarian 60.9% | OVCAR-4 ovarian 37.6% | SK-OV-3 ovarian 49.7% | IGROV1 ovarian 42% | OVCAR-3 ovarian 15.2% | HS 578T breast 52.2%
active: SR leukemia 9.53% | NCI/ADR-RES ovarian 7.39%

N#CSc1c[nH]c2ccc(/C=C/C(=O)/C=C(O)/C=C/c3ccc4[nH]cc(SC#N)c4c3)cc12
active: SR leukemia 2.57% | RPMI-8226 leukemia 3.93% | OVCAR-8 ovarian 9.71% | IGROV1 ovarian 3.73%
inactive: OVCAR-5 ovarian 67.4% | OVCAR-4 ovarian 18.6% | SK-OV-3 ovarian 100% | OVCAR-3 ovarian 18.3% | HS 578T breast 51.7% | NCI/ADR-RES ovarian 46.4%

CC1(C)CC(=O)C2=C(C1)C(c1ccc(Cl)cc1)n1ncc(C#N)c1N2 (stereo not given)
inactive: SR leukemia 109% | RPMI-8226 leukemia 96% | OVCAR-8 ovarian 97% | OVCAR-5 ovarian 103% | OVCAR-4 ovarian 96.3% | SK-OV-3 ovarian 82.8% | IGROV1 ovarian 85.7% | OVCAR-3 ovarian 113% | HS 578T breast 98.1% | NCI/ADR-RES ovarian 106%

O=C(Nc1ncc(Cc2ccccc2)s1)c1sc2ccccc2c1Cl
inactive: SR leukemia 16% | RPMI-8226 leukemia 28% | OVCAR-8 ovarian 27.8% | OVCAR-5 ovarian 41.8% | OVCAR-4 ovarian 68.1% | SK-OV-3 ovarian 28.8% | IGROV1 ovarian 33.1% | HS 578T breast 13.5% | NCI/ADR-RES ovarian 16.1%
active: OVCAR-3 ovarian -30.6%

CCOC(=O)NCCCC(=O)NCCc1ccccc1
inactive: SR leukemia 106% | RPMI-8226 leukemia 110% | OVCAR-8 ovarian 104% | OVCAR-5 ovarian 118% | OVCAR-4 ovarian 107% | SK-OV-3 ovarian 108% | IGROV1 ovarian 106% | OVCAR-3 ovarian 108% | HS 578T breast 106% | NCI/ADR-RES ovarian 104%
